In PubChem BioAssay AID1159580 (chemical genetic matrix, 2015):
The campaign covered roughly 5,500 compounds. About 2,000 (36%) were called active. Inconclusive results (about 18%) are left out. No stated cut-off is given here; in the data, active means normalized growth mostly below about 0.91 (no sharp cut-off); inconclusive means no clear call, values can overlap the other calls; inactive means mostly above about 0.92. This is one part of the list.

Test: chemical genetic growth profiling, strain panel (AID 1159580);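 further: tested at 20 µM; growth read once vehicle control cultures reached saturation at 30 °C; 1 = growth at the plate median or of vehicle wells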
Details: growth OD
[1] = S. cerevisiae deletion strains, locus YAL013W, strain DEP1, stronger effect = lower value
[2] = S. cerevisiae deletion strains, locus YAL040C, strain CLN3, stronger effect = lower value
[3] = S. cerevisiae deletion strains, locus YCL061C, strain MRC1 (second series), stronger effect = lower value
[4] = S. cerevisiae deletion strains, locus YDR363W, strain ESC2, stronger effect = lower value
[5] = S. cerevisiae deletion strains, locus YER002W, strain NOP16, stronger effect = lower value
[6] = S. cerevisiae deletion strains, locus YJR075W, strain HOC1, stronger effect = lower value
[7] = S. cerevisiae deletion strains, locus YMR263W, strain SAP30, stronger effect = lower value
[8] = S. cerevisiae deletion strains, locus YNL175C, strain NOP13, stronger effect = lower value
[9] = S. cerevisiae deletion strains, locus YNL197C, strain WHI3, stronger effect = lower value
[10] = S. cerevisiae deletion strains, locus YNL224C, strain SQS1, stronger effect = lower value
[11] = S. cerevisiae deletion strains, locus YOR083W, strain WHI5 (second series), stronger effect = lower value
[12] = S. cerevisiae deletion strains, locus YPL055C, strain LGE1, stronger effect = lower value
[13] = S. cerevisiae deletion strains, locus YGR078C, strain PAC10, stronger effect = lower value
[14] = S. cerevisiae deletion strains, locus YNL153C, strain GIM3, stronger effect = lower value
[15] = S. cerevisiae deletion strains, locus YAR019C, strain CDC15, stronger effect = lower value
[16] = S. cerevisiae deletion strains, locus YBL105C, strain PKC1, stronger effect = lower value
[17] = S. cerevisiae deletion strains, locus YBR135W, strain CKS1, stronger effect = lower value
[18] = S. cerevisiae deletion strains, locus YBR136W, strain MEC1, stronger effect = lower value
[19] = S. cerevisiae deletion strains, locus YBR160W, strain CDC28, stronger effect = lower value
[20] = S. cerevisiae deletion strains, locus YDL017W, strain CDC7, stronger effect = lower value
[21] = S. cerevisiae deletion strains, locus YDL028C, strain MPS1, stronger effect = lower value
[22] = S. cerevisiae deletion strains, locus YDL101C, strain DUN1, stronger effect = lower value
[23] = S. cerevisiae deletion strains, locus YDL108W, strain KIN28, stronger effect = lower value
[24] = S. cerevisiae deletion strains, locus YDL132W, strain cdc53, stronger effect = lower value
[25] = S. cerevisiae deletion strains, locus YDL214C, strain PRR2, stronger effect = lower value
[26] = S. cerevisiae deletion strains, locus YDR052C, strain DBF4, stronger effect = lower value
[27] = S. cerevisiae deletion strains, locus YDR054C, strain cdc34, stronger effect = lower value
[28] = S. cerevisiae deletion strains, locus YDR226W, strain ADK1, stronger effect = lower value
[29] = S. cerevisiae deletion strains, locus YDR477W, strain SNF1, stronger effect = lower value
[30] = S. cerevisiae deletion strains, locus YER123W, strain YCK3, stronger effect = lower value
[31] = S. cerevisiae deletion strains, locus YER133W, strain GLC7, stronger effect = lower value
[32] = S. cerevisiae deletion strains, locus YFL009W, strain cdc4, stronger effect = lower value
[33] = S. cerevisiae deletion strains, locus YFL029C, strain CAK1, stronger effect = lower value
[34] = S. cerevisiae deletion strains, locus YFR003C, strain YPI1, stronger effect = lower value
[35] = S. cerevisiae deletion strains, locus YFR019W, strain FAB1, stronger effect = lower value
[36] = S. cerevisiae deletion strains, locus YFR028C, strain CDC14, stronger effect = lower value
[37] = S. cerevisiae deletion strains, locus YGR040W, strain KSS1, stronger effect = lower value
[38] = S. cerevisiae deletion strains, locus YGR052W, strain FMP48, stronger effect = lower value
[39] = S. cerevisiae deletion strains, locus YGR092W, strain DBF2, stronger effect = lower value
[40] = S. cerevisiae deletion strains, locus YHR030C, strain SLT2, stronger effect = lower value
[41] = S. cerevisiae deletion strains, locus YHR079C, strain IRE1, stronger effect = lower value
[42] = S. cerevisiae deletion strains, locus YHR082C, strain KSP1, stronger effect = lower value
[43] = S. cerevisiae deletion strains, locus YHR205W, strain SCH9, stronger effect = lower value
[44] = S. cerevisiae deletion strains, locus YIL147C, strain SLN1, stronger effect = lower value
[45] = S. cerevisiae deletion strains, locus YJL095W, strain BCK1, stronger effect = lower value
[46] = S. cerevisiae deletion strains, locus YJL128C, strain PBS2, stronger effect = lower value
[47] = S. cerevisiae deletion strains, locus YJL157C, strain FAR1, stronger effect = lower value
[48] = S. cerevisiae deletion strains, locus YJR016C, strain ILV3, stronger effect = lower value
[49] = S. cerevisiae deletion strains, locus YJR066W, strain TOR1 (second series), stronger effect = lower value
[50] = S. cerevisiae deletion strains, locus YJR066W, strain TOR1, stronger effect = lower value
[51] = S. cerevisiae deletion strains, locus YKL048C, strain ELM1, stronger effect = lower value
[52] = S. cerevisiae deletion strains, locus YKL067W, strain YNK1, stronger effect = lower value
[53] = S. cerevisiae deletion strains, locus YKL101W, strain HSL1, stronger effect = lower value
[54] = S. cerevisiae deletion strains, locus YKL193C, strain SDS22, stronger effect = lower value
[55] = S. cerevisiae deletion strains, locus YKL203C, strain TOR2, stronger effect = lower value
[56] = S. cerevisiae deletion strains, locus YLR113W, strain HOG1, stronger effect = lower value
[57] = S. cerevisiae deletion strains, locus YLR133W, strain CKI1, stronger effect = lower value
[58] = S. cerevisiae deletion strains, locus YLR403W, strain SFP1, stronger effect = lower value
[59] = S. cerevisiae deletion strains, locus YML070W, strain DAK1, stronger effect = lower value
[60] = S. cerevisiae deletion strains, locus YMR001C, strain CDC5, stronger effect = lower value
[61] = S. cerevisiae deletion strains, locus YMR205C, strain PFK2 (second series), stronger effect = lower value
[62] = S. cerevisiae deletion strains, locus YMR277W, strain FCP1, stronger effect = lower value
[63] = S. cerevisiae deletion strains, locus YNL006W, strain LST8, stronger effect = lower value
[64] = S. cerevisiae deletion strains, locus YNL020C, strain ARK1, stronger effect = lower value
[65] = S. cerevisiae deletion strains, locus YNL161W, strain CBK1, stronger effect = lower value
[66] = S. cerevisiae deletion strains, locus YNL183C, strain NPR1, stronger effect = lower value
[67] = S. cerevisiae deletion strains, locus YNL207W, strain RIO2, stronger effect = lower value
[68] = S. cerevisiae deletion strains, locus YNL222W, strain SSU72, stronger effect = lower value
[69] = S. cerevisiae deletion strains, locus YNL307C, strain MCK1 (second series), stronger effect = lower value
[70] = S. cerevisiae deletion strains, locus YOL078W, strain AVO1, stronger effect = lower value
[71] = S. cerevisiae deletion strains, locus YOL136C, strain PFK27, stronger effect = lower value
[72] = S. cerevisiae deletion strains, locus YOR061W, strain CKA2, stronger effect = lower value
[73] = S. cerevisiae deletion strains, locus YOR119C, strain RIO1, stronger effect = lower value
[74] = S. cerevisiae deletion strains, locus YOR231W, strain MKK1, stronger effect = lower value
[75] = S. cerevisiae deletion strains, locus YOR329C, strain SCD5, stronger effect = lower value
[76] = S. cerevisiae deletion strains, locus YPL031C, strain PHO85, stronger effect = lower value
[77] = S. cerevisiae deletion strains, locus YPL153C, strain RAD53, stronger effect = lower value
[78] = S. cerevisiae deletion strains, locus YPL204W, strain HRR25, stronger effect = lower value
[79] = S. cerevisiae deletion strains, locus YPL209C, strain IPL1, stronger effect = lower value
[80] = S. cerevisiae deletion strains, locus YPL256C, strain CLN2, stronger effect = lower value
[81] = S. cerevisiae deletion strains, locus YPR025C, strain CCL1, stronger effect = lower value
[82] = S. cerevisiae deletion strains, locus YPR106W, strain ISR1, stronger effect = lower value
[83] = S. cerevisiae deletion strains, locus YPR111W, strain DBF20, stronger effect = lower value
[84] = S. cerevisiae deletion strains, strain NNK1, stronger effect = lower value
[85] = S. cerevisiae deletion strains, strain TSCII, stronger effect = lower value

Measured: normalized growth

O=P(O)(O)C(Cl)(Cl)P(=O)(O)O
inactive: [1] 1.01 | [2] 0.972 | [3] 0.995 | [4] 1.04 | [5] 1.01 | [6] 1.03 | [7] 1 | [8] 1 | [9] 0.968 | [10] 1.02 | [11] 0.973 | [12] 1.02

CC12NC(Cc3ccccc31)c1ccccc12 (stereo not given)
inactive: [2] 0.983 | [3] 0.984 | [4] 1.04 | [5] 1.01 | [13] 0.992 | S. cerevisiae deletion strains, locus YNL128W, strain TEP1, stronger effect = lower value 1.06 | [14] 0.997 | [8] 1 | [9] 1.01 | [10] 0.988 | [11] 1 | [12] 1.01

CC1(C)CC(=O)C=C(Sc2nc3ccccc3o2)C1
inactive: [15] 0.966 | [16] 0.968 | [17] 0.955 | [18] 0.965 | [19] 0.962 | [20] 0.974 | [21] 0.965 | [22] 0.958 | [23] 0.961 | [24] 0.947 | [25] 0.933 | [26] 0.984 | [27] 0.949 | [28] 0.967 | [29] 0.949 | [30] 0.926 | [31] 0.979 | [32] 0.953 | [33] 0.965 | [34] 0.971 | [35] 0.941 | [36] 0.957 | [37] 0.945 | [38] 0.916 | [39] 0.739 | [40] 0.983 | [41] 0.955 | [42] 0.992 | [43] 0.861 | [44] 0.962 | [45] 0.837 | [46] 0.924 | [47] 0.951 | [48] 0.952 | [49] 0.875 | [50] 0.946 | [51] 0.961 | [52] 0.946 | [53] 0.925 | [54] 0.953 | [55] 0.99 | [57] 0.938 | [58] 0.901 | [59] 0.927 | [60] 0.961 | [61] 0.948 | [62] 0.956 | [63] 0.974 | [64] 0.944 | [65] 0.967 | [66] 0.951 | [67] 0.948 | [68] 0.964 | [69] 0.873 | [70] 0.947 | [71] 0.907 | [72] 0.955 | [73] 1.01 | [74] 0.902 | [75] 0.97 | [76] 0.946 | [77] 0.949 | [78] 0.935 | [79] 0.965 | [80] 0.967 | [81] 0.968 | [82] 0.964 | [83] 0.939 | [84] 0.961 | [85] 0.956
active: [56] 0.832

Cc1onc(-c2c(Cl)cccc2Cl)c1-c1nc(-c2ccc3c(c2)OCCO3)cs1
inactive: [1] 1.01 | S. cerevisiae deletion strains, locus YBR229C, strain ROT2, stronger effect = lower value 1.01 | S. cerevisiae deletion strains, locus YCL061C, strain MRC1, stronger effect = lower value 1 | [22] 1.01 | S. cerevisiae deletion strains, locus YDR150W, strain NUM1, stronger effect = lower value 1.03 | S. cerevisiae deletion strains, locus YEL061C, strain CIN8, stronger effect = lower value 1.02 | [13] 0.991 | [40] 0.998 | S. cerevisiae deletion strains, locus YHR087W, strain rtc3, stronger effect = lower value 1.01 | S. cerevisiae deletion strains, locus YJL187C, strain SWE1, stronger effect = lower value 1 | S. cerevisiae deletion strains, locus YJR043C, strain POL32, stronger effect = lower value 1.01 | [6] 0.99 | S. cerevisiae deletion strains, locus YLR039C, strain RIC1, stronger effect = lower value 0.959 | S. cerevisiae deletion strains, locus YLR058C, strain SHM2 (second series), stronger effect = lower value 1.01 | S. cerevisiae deletion strains, locus YLR085C, strain ARP6, stronger effect = lower value 0.973 | S. cerevisiae deletion strains, locus YLR262C, strain YPT6, stronger effect = lower value 1 | S. cerevisiae deletion strains, locus YML094W, strain GIM5, stronger effect = lower value 0.991 | S. cerevisiae deletion strains, locus YMR219W, strain ESC1, stronger effect = lower value 1 | [7] 0.993 | S. cerevisiae deletion strains, locus YMR307W, strain GAS1, stronger effect = lower value 0.946 | [14] 0.997 | S. cerevisiae deletion strains, locus YNL298W, strain CLA4 (second series), stronger effect = lower value 0.987 | S. cerevisiae deletion strains, locus YNL322C, strain KRE1, stronger effect = lower value 1.02 | S. cerevisiae deletion strains, locus YNR030W, strain Alg12, stronger effect = lower value 1.02 | S. cerevisiae deletion strains, locus YOL006C, strain TOP1, stronger effect = lower value 0.999 | [12] 1.04 | S. cerevisiae deletion strains, locus YPL241C, strain CIN2, stronger effect = lower value 1.02 | S. cerevisiae deletion strains, locus YPR135W, strain CTF4, stronger effect = lower value 0.934 | S. cerevisiae strains, strain wild type, stronger effect = lower value 1.01

Oc1c(Cl)cc(Cl)cc1C=Nc1nc(-c2ccc3ccccc3c2)cs1
active: [30] 0.59 | [39] 0.342 | [40] 0.486 | [47] 0.685 | [56] 0.62 | [57] 0.701 | [58] 0.639 | [59] 0.651 | [61] 0.741 | [64] 0.684 | [71] 0.537 | [72] 0.58 | [80] 0.558
inactive: [15] 0.958 | [16] 0.966 | [17] 0.947 | [18] 0.957 | [19] 0.96 | [20] 0.958 | [21] 0.958 | [22] 0.962 | [23] 0.959 | [24] 0.971 | [25] 0.793 | [26] 0.969 | [27] 0.957 | [28] 0.966 | [29] 0.802 | [31] 0.791 | [32] 0.956 | [33] 0.963 | [34] 0.961 | [35] 0.78 | [36] 0.966 | [37] 0.833 | [38] 0.827 | [41] 0.557 | [42] 0.814 | [43] 0.737 | [44] 0.952 | [45] 0.51 | [46] 0.971 | [48] 0.962 | [49] 0.86 | [50] 0.626 | [51] 0.871 | [52] 0.787 | [53] 0.854 | [54] 0.953 | [55] 0.824 | [60] 0.957 | [62] 0.958 | [63] 0.96 | [65] 0.965 | [66] 0.72 | [67] 0.959 | [68] 0.961 | [69] 0.757 | [70] 0.957 | [73] 0.855 | [74] 0.623 | [75] 0.963 | [76] 0.809 | [77] 0.768 | [78] 0.766 | [79] 0.954 | [81] 0.962 | [82] 0.973 | [83] 0.949 | [84] 0.964 | [85] 0.953
